Assay outcomes: PubChem BioAssay, National Center for Advancing Translational Sciences (NCATS)
NPC1 promoter act: activators of NPC1 promoter | Huh7 NPC1 promoter luciferase reporter, 24 h | Potency, µM (titrated, usually from 9.22 µM), for the others: top-dose activation, most hits filed as activators | 320,000 compounds, 2.4% hits | AID 485313; also: % of control where 0% means no effect; nearly all actives have a fitted effect of over 60% in size
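In 1536-well qHTS, Huh7 cells harboring an NPC1 promoter–luciferase construct received compound for 24 h; activation was quantified by luminescence following luciferase reagent addition.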
ELG1 genotox: genotoxicity induction in ELG1-luciferase HEK293T cells. HEK293T ELG1-luciferase reporter, luminescence, 16 h. Potency, µM (highest dose often 46 µM), without a hit: at the top dose activity change, positive = activation, hits mostly activators. 330,000 compounds, 1.3% hits. AID 504466; also: % of control where 0% means no effect; nearly all actives have a fitted effect of over 60% in size
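Luminescence read-out: rising ELG1-luciferase signal, reflecting elevated ELG1 protein under genetic stress, flags genotoxic compounds. Cells were treated for 16 hr at 37 °C before ONE-Glo detection.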
SMN2 splice enh: enhancers of SMN2 splice variant expression; HEK293 SMN2-luciferase splicing reporter, luminescence, 30-36 h; 210,000 compounds, 2.8% hits; Potency, µM (series often up to 46.1 µM), for inactives: at the top dose activity change, positive = activation, hits mostly activators; AID 1458; also: % of control where 0% means no effect; nearly all actives have a fitted effect of over 55% in size
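qHTS luciferase splicing reporter: luminescence rises when SMN2 exon 7 is included in transfected HEK293 cells. Compound exposure lasted 30-36 h at 37C, with 4.5 mM final sodium butyrate as control, followed by a ONE-Glo read.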
Rab9 prom act: activates the Rab9 promoter; Potency, µM (top dose mostly 9.22 µM), without a hit: at the highest dose activation, negative = inhibition, most hits filed as activators; 320,000 compounds, 2.8% hits; Huh7 Rab9 promoter-luciferase reporter, luminescence, 24 h; also: % of control where 0% means no effect; nearly all actives have a fitted effect of over 60% in size
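Huh7 reporter line, Rab9 promoter upstream of luciferase. Compound exposure 24 h at 37 °C in reduced-serum medium with 10% FBS. Read-out: luminescence.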
p53 reactivation: mutant p53 re-activation in reporter cells | H1299 p53-A138V BP100-luciferase reporter, luminescence, 24 h | Potency, µM (highest dose often 92.2 µM), inactives show at the top dose activity change, positive = activation, actives largely listed as activators | 320,000 compounds, 0.063% hits | AID 504706; also: % of control where 0% means no effect; nearly all actives have a fitted effect of over 45% in size
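p53-null H1299 cells stably carrying temperature-sensitive p53-A138V and a BP100-luciferase reporter were pinned with compounds (4-point, 1:5 series) and held 24 hrs at 37 deg C. Luminescence was read 10 min after detection reagent.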
FLuc counter: counter-screen for miR-21 project: firefly luciferase inhibitors or activators; P08659; Potency, µM (doses to about 57.5 µM), for the others: at the top dose activity change, negative = inhibition, hits mostly inhibitors; 360,000 compounds, 6.9% hits; purified FLuc, Km substrates, luminescence inhibition;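 also: plate controls were vehicle for no effect and reference inhibitor for full effect; nearly all actives have a fitted effect of over 55% in size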
Target sequence (P08659 whole entry, looked up): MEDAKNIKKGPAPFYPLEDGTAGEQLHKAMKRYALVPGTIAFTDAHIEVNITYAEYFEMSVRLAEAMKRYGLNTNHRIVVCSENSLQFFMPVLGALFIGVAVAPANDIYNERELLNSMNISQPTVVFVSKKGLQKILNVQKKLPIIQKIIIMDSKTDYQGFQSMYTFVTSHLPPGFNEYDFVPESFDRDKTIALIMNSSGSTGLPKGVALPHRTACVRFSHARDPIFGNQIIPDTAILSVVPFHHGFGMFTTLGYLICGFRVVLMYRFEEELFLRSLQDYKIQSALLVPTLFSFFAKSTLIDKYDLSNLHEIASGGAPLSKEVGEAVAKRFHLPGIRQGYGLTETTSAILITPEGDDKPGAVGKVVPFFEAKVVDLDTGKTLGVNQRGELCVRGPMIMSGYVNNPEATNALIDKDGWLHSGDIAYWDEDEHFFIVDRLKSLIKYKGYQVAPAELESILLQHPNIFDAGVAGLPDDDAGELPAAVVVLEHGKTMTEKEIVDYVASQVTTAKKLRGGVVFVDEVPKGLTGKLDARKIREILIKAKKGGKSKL
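Purified P. pyralis luciferase, 10 nM final, with Km-level 10 uM D-luciferin and 10 uM ATP in 50 mM Tris acetate pH 7.5, 10 mM Mg acetate, 0.01% Tween-20, 0.05% BSA; 6-point qHTS titration about 60 µM downward; luminescence read.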
The depositor's hits bear a star; ? = inconclusive; / = no result given; [ ] = dose if it differs, or a comment. Rows were chosen to be rich in hits. Some 7.4% of all compounds tested hit in one or more screens of this group. Calls follow the shape of the dose curve; as a rule, active = well fitted curve in the direction sought with a large enough effect; inconclusive = small, poorly fitted or top-dose-only effect, or another doubt; inactive = no such curve, though single readings can be large; an effect the other way counts as inactive or inconclusive. Potency is read from the fitted curve at half-maximal effect.

SMILES	NPC1 promoter act	ELG1 genotox	SMN2 splice enh	Rab9 prom act	p53 reactivation	FLuc counter
CCOC(=O)c1sc(/N=C/c2ccc(O)cc2O)cc1C	10%	7%	-2%	9%	22%	1.3µM*
COc1ccc(/C=C2\SC(=S)N(CCC(=O)NCCCN3CCOCC3)C2=O)cc1	1%	0%	/	-8%	?	17µM*
CN(C)/C=C1\Oc2ccc3ccccc3c2C1=O	3.2µM*	14%	18µM*	?	?	17µM*
Fc1ccc(/C=N\Nc2cccc(F)c2)cc1	-2%	0%	/	-1%	10%	13µM*
NS(=O)(=O)C#Cc1ccccc1	-37%[46.1 µM]	/	/	-41%[46.1 µM]	/	/
O=C(c1cccc(S(=O)(=O)N2CCCC2)c1)N1CCCc2ccccc21	-10%	-10%	/	2%	-1%	-6%
CCOc1ccc2nc(Cl)sc2c1	1%	0%	10%	4%	-1%	-11%
O=C(Cn1c(=O)oc2cc(S(=O)(=O)NCc3ccccc3)ccc21)NCc1ccc(F)cc1	/	/	-35%	/	/	3%
COc1ccccc1C(=O)CC(=O)c1ccccc1	?	?	/	20%	6%	13µM*
CN1N=C2c3ccccc3CCC2C1c1ccc(F)cc1 (centres undefined)	?	17%	/	2.5µM*	20%	?
COc1ccc(C(=O)N2CCCCC2CCN2CCCCC2)cc1 (centres undefined)	/	/	2%	/	/	0%
COC(=O)c1sccc1S(=O)(=O)N(CC(=O)Nc1ccccc1C)c1ccc(Cl)cc1	/	/	/	/	/	-2%
Fc1ccccc1CSCc1nc2ccccc2[nH]1	4µM*	?	10µM*	2.8µM*	16%	17µM*
O=[N+]([O-])c1cc(Cl)ccc1NCCNS(=O)(=O)c1ccccc1	2%	1%	-20%	-3%	5%	27µM*
CCc1nnc(NC(=O)CC(=O)Nc2ccccc2C(=O)O)s1	18%	1%	-11%	?	?	15µM*
Cc1ccc(-c2nc3ccccn3c2Nc2ccc3c(c2)OCCO3)o1	/	/	4%	/	/	?
Cc1c(NC(=O)c2ccc(-c3ccccc3)cc2)cccc1C(=O)O	?	0.29µM*	/	?	-11%	0.6µM*
CC1CC(C)CN(C(=O)c2ccc3ccccc3c2)C1 (centres undefined)	1%	1%	/	18%	12%	-4%
Nc1ncccc1OCc1ccc(Br)cc1	?	14%	?	2.2µM*	?	17µM*
COc1ccc(CNC(=O)CN2C(=O)NC3(CCCCCCC3)C2=O)cc1	/	-1%	/	/	2%	/
C(=N\Nc1ccccn1)/c1ccc2c(c1)OCCO2	1.3µM*	2.1µM*	2.5µM*	0.56µM*	20%	1.7µM*
CCCNC(=S)N1CCC(NC(=O)c2ccc(C)cc2)CC1	-1%	-1%	/	-4%	/	0%
O=C(Nc1nc2cc3c(cc2s1)OCO3)C1CC1	?	9%	/	28%	12%	?
COC(=O)c1sccc1NC(=O)Nc1cc(OC)ccc1OC	0%	3%	/	5%	-4%	0%
CC1=C(C(=O)Nc2ccccc2)C(c2ccccn2)n2nc(SCc3ccccc3)nc2N1 (centres undefined)	/	/	6%	/	/	-6%
CC(C)N=c1scc(-c2cccs2)n1/N=C/c1ccc(O)c(O)c1O	2%	?	3%[1.84 µM]	5%	?	24µM*
CCOc1cc(-c2nc(-c3ccc(-c4ccc(OC)cc4)nc3OC)no2)cc(OCC)c1OCC	/	/	5%	/	/	0%
Cn1c(SCc2ccc(C(F)(F)F)cc2)nc2c([nH]c3ccccc32)c1=O	/	/	/	/	/	1%
